KB-3-1 tox – qHTS assay for MDR1-selective chemotherapeutics: Primary screen using the parental adenocarcinoma cell KB-3-1. AID 1347075, 2019. 400,000 tested, 1.4% active. Potency, µM (series often up to 46.1 µM), most hits filed as cytotoxic. KB-3-1 viability, CellTiter-Glo ATP luminescence, 72 h; note: nearly all actives have a fitted effect of over 60% in size
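Screening of KB-3-1 cells (DMEM, 10% FBS, phenol-red free) ran from lowest to highest compound concentration; after 72 h at 37 °C viability was read luminescently and curves fitted.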
KB-V1 cytotox – qHTS assay for MDR1-selective chemotherapeutics: Primary screen using the drug-selected MDR subline cells KB-V1; KB-V1 MDR cells viability, CellTiter-Glo, 72 h; Potency, µM (titrated, usually from 46.1 µM), hits mostly cytotoxic; 400,000 tested, 3.4% active; note: nearly all actives have a fitted effect of over 60% in size
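qHTS viability screen in drug-selected KB-V1 MDR cells: 72 h compound treatment at 37 degrees C, ATP luminescence end point.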
HT1080NT lethal – qHTS for induction of synthetic lethality in tumor cells producing 2HG: qHTS for the HT-1080-NT fibrosarcoma cell line. HT-1080-NT fibrosarcoma viability, CellTiter-Glo ATP luminescence, 48 h. Potency, µM (series often up to 46.1 µM), for the others: at the highest dose activity, negative = less viability, actives largely listed as cytotoxic. 360,000 tested, 1.6% active;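 note: NT is the 2HG producing partner of a matched IDH1 knockdown line; 0% = DMSO-treated cells and -100% = media-only wells without cells; nearly all actives have a fitted effect of over 55% in size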
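750 cells/well, RPMI + 5% FBS; 2 h settle, compound pin-transfer, 48 h at 37 degrees C. CellTiter-Glo 10 min RT, luminescence. Normalized to DMSO and media-only wells.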
DT40 TDP1 no CPT – qHTS for Inhibitors of human tyrosyl-DNA phosphodiesterase 1 (TDP1): qHTS in cells in absence of CPT | DT40 Tdp1-/- hTDP1 cells, no CPT, ATP luminescence, 48 h | Potency, µM (highest dose often 46.2 µM), for the others: at the top dose activity change, negative = growth inhibition, hits mostly inhibitors | 420,000 tested, 15% active | AID 686978, 2013; note: nearly all actives have a fitted effect of over 55% in size
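Seeded 400 DT40-hTDP1 cells/well (vehicle DMSO, no 20 nM CPT); pinned compounds; ≥48 hr at 37 °C; CellTiter-Glo luminescence as viability measure.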
HT1080 IDH1KD tx – qHTS for induction of synthetic lethality in tumor cells producing 2HG: qHTS for the HT-1080-IDH1KD cell line. HT-1080 IDH1 knockdown viability, ATP luminescence, 48 h. Potency, µM (top dose mostly 46.1 µM), without a hit: top-dose activity, negative = toxicity, hits mostly cytotoxic. 360,000 tested, 2% active;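 note: 0% = DMSO wells and -100% = cell-free medium wells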
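Luminescent ATP read-out (CellTiter-Glo, 10 min at room temperature) after 48 h compound exposure at 37 °C gave viability of IDH1-knockdown HT-1080 cells. Activity was normalised to DMSO and cell-free wells, then fitted as concentration-response curves.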
TDP1 cell CPT – qHTS for Inhibitors of human tyrosyl-DNA phosphodiesterase 1 (TDP1): qHTS in cells in presence of CPT; chicken DT40 Tdp1-/-;hTDP1 cells + 20 nM CPT, ATP luminescence, 48 h; Potency, µM (titrated, usually from 46.2 µM), inactives show at the top dose activity change, negative = growth inhibition, most hits filed as inhibitors; 420,000 tested, 12% active; note: nearly all actives have a fitted effect of over 55% in size
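Cell growth measured by CellTiter-Glo luminescence after a minimum 48 h, 37 C compound exposure with 20 nM CPT in Tdp1-knockout DT40 cells stably expressing hTDP1, seeded 400/well; qHTS titration format.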
The depositor's hits bear a star; i = inactive; ? = inconclusive; . = not tested or not shown; [ ] = another dose, or the depositor's remark. Most compounds without a hit are left out; they make up all but 19% or so of the library. Calls come from the whole dose curve; as a rule, active = well fitted curve in the direction sought with a large enough effect; inconclusive = small, poorly fitted or top-dose-only effect, or another doubt; inactive = no such curve, though single readings can be large; an effect the other way counts as inactive or inconclusive. Unless noted, % is set by controls: 0 for no effect and ±100 for the full control effect; potency is the fitted concentration of half-maximal effect.

SMILES | KB-3-1 tox | KB-V1 cytotox | HT1080NT lethal | DT40 TDP1 no CPT | HT1080 IDH1KD tx | TDP1 cell CPT
CCOc1ccc(NC(=O)CC2Nc3ccccc3NC2=O)cc1 (centres undefined) | i | i | 28% | 6% | 6% | -5%
CCN(Cc1ccncc1)Cc1ccc2c(c1)CN(C(=O)c1ccc(C#CC(C)(C)O)o1)CCO2 | . | . | . | ? | . | 4%[9.04 µM]
CCCN1C(C(=O)c2ccccc2)=C(OC(=O)c2ccc(F)cc2)c2ccccc2S1(=O)=O | . | . | . | 4.6µM* | . | 5.2µM*
CCCCc1nnc(SCc2cc(=O)c3cc(C(=O)OCC)ccc3[nH]2)n1C | i | i | . | -2% | . | -5%
COc1ccc(S(=O)(=O)N2CCN(C)CC2c2ccccc2)cc1 (centres undefined) | i | i | -1% | 0% | 1% | -2%
Cc1ccccc1COC(=O)c1cc([N+](=O)[O-])ccc1N1CCOCC1 | ? | i | ? | ? | ? | ?
CC(C)C(=O)NC(Nc1cccc([N+](=O)[O-])c1)C(Cl)(Cl)Cl (centres undefined) | i | i | 1% | ? | -8% | ?
COc1cccc(OCc2cc(C(=O)N3CCN(c4ccccc4O)CC3)no2)c1 | i | i | -8% | 13µM* | -5% | 16µM*
CC1(C(=O)NCc2ccco2)CCN1C(=O)C1(c2ccccc2)CC1 (centres undefined) | i | i | -50% | 5.2µM* | -18% | 4.6µM*
CN1CCN(C2Cc3cc(Cl)ccc3Sc3cc(F)ccc32)CC1 (centres undefined) | 18µM* | 18µM* | ? | ? | ? | ?
O=C(CCN1C(=O)/C(=C/c2ccc(F)cc2)SC1=S)NCCc1ccc(O)cc1 | i | i | -6% | ? | 5% | -13%
O=C(COC(=O)c1ccccc1)Nc1cccc(S(=O)(=O)NC2=NCCCCC2)c1 | i | i | ? | -22% | 21% | -23%
C/C(=N\OCC(=O)OCC(=O)N(Cc1ccccc1)C(C)(C)C)c1ccc2c(c1)OCO2 | i | ? | -7% | -10% | -1% | -1%
NC(=O)CC(NC(=O)c1ccccc1)c1ccc(N2CCC(Cc3ccccc3)CC2)c([N+](=O)[O-])c1 (centres undefined) | ? | ? | -29% | 5.2µM* | ? | 7.3µM*
CCCN1CCN(CC(=O)Nc2cc(OCC)ccc2OCC)CC1 | i | i | -4% | ? | 11% | -15%
Cc1cc(C(=O)Nc2ccccc2-c2nc(CNC(=O)C3COc4ccccc4O3)c(C)o2)c(C)o1 (centres undefined) | . | . | . | -20% | . | 5%[9.04 µM]
O=C(Cc1ccccc1)Nc1ccccc1N1CCCC1 | i | ? | -6% | ? | 0% | ?
CCCOC(=O)/C(=C\c1ccc([N+](=O)[O-])o1)NC(=O)c1ccccc1 | ? | ? | -10% | 21µM* | -27% | 16µM*
C=C1CCC[C@]2(C)C[C@H]3OC(=O)C(CNC(C)CCCC(C)C)[C@H]3CC12 (some centres undefined) | i | ? | ? | 21µM* | ? | ?
COc1ccccc1CN(C)C(=O)c1cc(-c2cccs2)nc2ccccc12 | ? | ? | ? | 16µM* | ? | ?
COc1cccc(C2=CC(c3ccc(N(C)C)cc3)n3nnnc3N2)c1 (centres undefined) | 18µM* | 13µM* | -16% | 13µM* | ? | 21µM*
CNC(=S)N/N=C/c1cn(CCOc2ccc(OC)cc2)c2ccccc12 | i | ? | -14% | 7.3µM* | -13% | 8.2µM*
O=C(c1cc(S(=O)(=O)N2CCOCC2)ccc1Cl)N1CCCCC1CO (centres undefined) | i | i | -1% | 0% | -11% | -19%
COc1ccccc1Nc1cc(N2CCOCC2)c2nonc2c1[N+](=O)[O-] | i | ? | -6% | ? | 0% | 0%
N#C/C(=C\c1ccc(O)c(O)c1)C(=O)N1CCc2ccccc21 | i | ? | ? | 21µM* | -30% | ?
SMILES | KB-3-1 tox | KB-V1 cytotox | HT1080NT lethal | DT40 TDP1 no CPT | HT1080 IDH1KD tx | TDP1 cell CPT
CN(Cc1ccccc1)C(=O)C(=O)c1ccccc1 | i | i | 10% | -28% | 28% | -21%
COc1cccc(CNC(=O)c2ccc3c(c2)c(C)c(C)n3Cc2ccccc2)c1 | i | i | . | 18µM* | . | 16µM*
CCCS(=O)(=O)NC(=O)C1(C)CCN(C(=O)/C=C/c2ccccc2)C1 (centres undefined) | i | i | ? | -2% | 21% | -15%
c1ccc(-c2nc3c4ccccc4ccn3c2CN2CCOCC2)cc1 | i | ? | -23% | 18µM* | -1% | 10µM*
Cn1cc([N+](=O)[O-])c(C(=O)NCc2cc3cc(Cl)ccc3[nH]2)n1 | 9.2µM* | i | 1% | ? | 17% | -15%
O=C(N[C@H]1C/C=C\C[C@@H](CC(=O)N(CCO)Cc2ccccc2)C(=O)N2CCC[C@H]2COC1=O)OCC1c2ccccc2-c2ccccc21 | i | i | 9% | 18µM* | 3% | 13µM*
CC(C)N(C(=O)[C@H]1C[C@H](CC(=O)NCCC2=CCCCC2)C(=O)N2CCc3c([nH]c4cc(-c5ccco5)ccc34)[C@]12C)C(C)C | 23µM* | ? | -27% | ? | ? | ?
O=C(NNC(=O)c1c(F)cccc1F)c1ccccc1-n1cccc1 | i | i | 28% | -21% | 30% | -10%
O=C(CCC(=O)N1CCSc2ccccc21)Nc1ccc(Cl)cc1 | . | . | . | 21µM* | . | 15µM*
CCOc1nc2c(c(=O)n(C)c(=O)n2C)n1Cc1ccccc1Cl | ? | 4.1µM* | 2% | 12µM* | -4% | 16µM*
CC(Cc1ccccc1)NC(=S)CN1CCCC1=S (centres undefined) | i | i | -3% | 0% | 4% | -18%
